An excerpt weighted towards active compounds, which were near 7.3% of everything screened.
NPC1 promoter act = activates the NPC1 promoter; Huh7 NPC1 promoter luciferase reporter, 24 h; Potency, µM (highest dose often 9.22 µM), without a hit: at the top dose activation, actives largely listed as activators; 2.4% of 320,000 active; AID 485313; also: % of control where 0% means no effect; nearly all actives have a fitted effect of over 60% in size
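Quantitative HTS used a cell-based reporter: Huh7 cells stably bearing the NPC1 promoter upstream of luciferase were treated with compounds for 24 h, and promoter activation was read as luminescence.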
p53 reactivator = mutant p53 re-activation in reporter cells; H1299 p53-A138V BP100-luciferase reporter, luminescence, 24 h; Potency, µM (series often up to 92.2 µM), inactives show at the highest dose activity change, positive = activation, most hits filed as activators; 0.063% of 320,000 active; also: % of control where 0% means no effect; nearly all actives have a fitted effect of over 45% in size
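H1299 (p53-null), stable ts p53-A138V + BP100-Luc; 1000 cells/well, Opti-MEM/10% FBS; cpd 4 pt, 1:5; 24 h, 37 deg C, 5% CO2; detection reagent 10 min RT; luminescence.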
SMN2 splice enh = SMN2 splice variant enhancement; HEK293 SMN2-luciferase splicing reporter, luminescence, 30-36 h; Potency, µM (highest dose often 46.1 µM), for inactives: at the highest dose activity change, positive = activation, actives largely listed as activators; 2.8% of 210,000 active; AID 1458; also: % of control where 0% means no effect; nearly all actives have a fitted effect of over 55% in size
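HEK293 cells carry an SMN2 minigene-luciferase reporter in which exon 7 inclusion puts luciferase in frame. Cells were seeded at 2000 cells/well, attached for 10-12 hours, then exposed to compounds for 30-36 hours at 37C before ONE-Glo luminescence.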
FLuc counter = counter-screen for miR-21 project: firefly luciferase inhibitors or activators; P08659; purified FLuc, Km substrates, luminescence inhibition; Potency, µM (series often up to 57.5 µM), without a hit: at the highest dose activity change, negative = inhibition, actives largely listed as inhibitors; 6.9% of 360,000 active; AID 588342;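 also: plate controls were vehicle for no effect and reference inhibitor for full effect; nearly all actives have a fitted effect of over 55% in size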
Target sequence (P08659 whole entry, looked up): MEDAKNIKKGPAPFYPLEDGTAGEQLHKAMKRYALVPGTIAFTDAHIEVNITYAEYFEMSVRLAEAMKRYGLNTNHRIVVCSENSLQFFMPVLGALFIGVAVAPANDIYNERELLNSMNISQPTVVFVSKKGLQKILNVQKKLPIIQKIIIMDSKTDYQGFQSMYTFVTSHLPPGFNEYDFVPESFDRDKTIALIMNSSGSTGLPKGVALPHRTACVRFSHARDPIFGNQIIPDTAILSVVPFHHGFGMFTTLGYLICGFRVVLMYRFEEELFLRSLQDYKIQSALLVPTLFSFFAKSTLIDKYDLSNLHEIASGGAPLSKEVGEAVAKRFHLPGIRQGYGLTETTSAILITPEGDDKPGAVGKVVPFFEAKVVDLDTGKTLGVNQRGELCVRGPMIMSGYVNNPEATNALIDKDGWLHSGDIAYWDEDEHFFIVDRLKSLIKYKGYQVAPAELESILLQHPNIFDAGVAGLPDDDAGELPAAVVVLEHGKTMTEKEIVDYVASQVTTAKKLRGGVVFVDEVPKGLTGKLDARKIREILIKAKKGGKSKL
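Purified P. pyralis luciferase, 10 nM final, with Km-level 10 uM D-luciferin and 10 uM ATP in 50 mM Tris acetate pH 7.5, 10 mM Mg acetate, 0.01% Tween-20, 0.05% BSA; 6-point qHTS titration about 60 µM downward; luminescence read.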
Rab9 promoter act = Rab9 promoter activation | Huh7 Rab9 promoter-luciferase reporter, luminescence, 24 h | Potency, µM (highest dose often 9.22 µM), inactives show top-dose activation, negative = inhibition, hits mostly activators | 2.8% of 320,000 active; also: % of control where 0% means no effect; nearly all actives have a fitted effect of over 60% in size
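Cells were plated at 1500 per well in reduced-serum medium with 10% FBS and left 2 h. Compound in DMSO was then added for 24 h at 37 °C. Reporter signal was read by luminescence after 10 min with luciferase detection reagent.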
ELG1 genotoxic = genotoxicity induction in ELG1-luciferase HEK293T cells. HEK293T ELG1-luciferase reporter, luminescence, 16 h. Potency, µM (series often up to 46 µM), for inactives: at the highest dose activity change, positive = activation, usual class: activators. 1.3% of 330,000 active. AID 504466; also: % of control where 0% means no effect; nearly all actives have a fitted effect of over 60% in size
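After overnight (16 hr) compound treatment at 37 °C, ELG1-luciferase HEK293T cells were lysed with ONE-Glo; luminescence quantified 30 min later at room temperature.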
* = called active by the depositor; ? = inconclusive; / = no result shown; [ ] = dose if it differs, or a comment. Calls follow the shape of the dose curve; as a rule, active = well fitted curve in the direction sought with a large enough effect; inconclusive = small, poorly fitted or top-dose-only effect, or another doubt; inactive = no such curve, though single readings can be large; an effect the other way counts as inactive or inconclusive. Potency is read from the fitted curve at half-maximal effect.

SMILES	NPC1 promoter act	p53 reactivator	SMN2 splice enh	FLuc counter	Rab9 promoter act	ELG1 genotoxic
CCOc1ccc(-c2nnc(SCC(=O)NCc3ccc(C)cc3)nc2-c2ccc(OCC)cc2)cc1	/	/	/	6%	/	/
COc1ccc(C(=O)c2c(C)oc3ccc(O)cc23)cc1	-5%	6%	/	-14%	-3%	-5%
O=c1c2cc3c(cc2nc2sc(Nc4ccccc4)nn12)OCO3	/	/	16%	3µM*	/	/
C=C(C)CNC(=O)CCc1nnc(Cc2cccc(C(F)(F)F)c2)o1	20%	10%	11µM*	21µM*	?	18µM*
CCC(=O)c1ccc(OCC(=O)Nc2nn3cnnc3s2)cc1	3%	4%	-3%	27µM*	1%	7%
Cc1cccc(NC(=O)CSc2cn(CC(=O)N3CCOCC3)c3ccccc23)c1C	/	/	/	-1%	/	/
CC(C)(C)NC(=S)NNC(=O)c1ccc2ncccc2c1	?	-1%	14µM*	?	0.5µM*	24%
CCN1CCN(C(=O)CN(CC)S(=O)(=O)c2ccc(F)cc2)CC1	1%	1%	/	7%	1%	-3%
Cc1cc2c(=O)oc(-c3ccc(F)cc3)nc2s1	-6%	-2%	/	0%	-6%	-10%
CNc1nc(SCc2ccccc2)nc(N2CCOCC2)n1	5%	-7%	-3%	2%	-3%	8%
COc1ccc(-c2nc3ccccc3s2)cc1NC(=O)COc1ccc(C)cc1	/	/	1.3µM*	-2%	/	/
O=C(NNC1=NS(=O)(=O)c2ccccc21)c1ccc(Cl)cc1	?	-2%	-5%	3.4µM*	?	-6%
Nc1cc(=O)[nH]c(SCC(=O)Nc2nc3ccc([N+](=O)[O-])cc3s2)n1	-3%	1%	6%	?	-1%	-2%
Cc1ccc(O)c(C(=O)/C=C/c2ccc3c(c2)OCCO3)c1	8%	18%	6%	24µM*	?	0%
Cc1ccc2oc(=O)c3cnn(CC(=O)N(C)c4ccc(F)cc4)c3c2c1	/	/	-16%	-6%	/	/
CCOC(=O)N1CCN(S(=O)(=O)N2CCCC(C(=O)NCCCN3CCCCC3)C2)CC1 (configuration not stated)	0%	0%	/	1%	1%	-1%
C/C(=N\NC(=O)c1ccc2c(c1)OCCO2)c1ccccc1	?	-9%	/	0.38µM*	3%	0.33µM*
COc1cccc2c1[C@H](CO)N1[C@H](C#N)[C@@H]3C[C@H](C(=O)O)[C@@H]([C@@H]1C2)N3C	/	/	-66%[9.22 µM]	/	/	/
COC(=O)c1ccc(NC(=O)N2CCN(c3nnc(C)c4c(C)n(-c5ccccc5)nc34)CC2)cc1	/	/	/	-8%	/	/
CC(C)(C)c1ccc(C(=O)Nc2ccccc2C(=O)NCCN2CCOCC2)cc1	29%	3%	/	5.4µM*	8%	15%
COc1ccc(Cl)cc1NC(=O)COC(=O)C1CCCCC1	-3%	3%	/	15µM*	0%	1%
CSc1ncnc2c1ncn2CC(=O)[C@H]1CC[C@H]2[C@H]3CCC4=CC(=O)CC[C@@]4(C)[C@@H]3CC[C@@]12C	/	/	-37%[9.22 µM]	/	/	/
COc1ccc(NC(=O)CCSc2ccc(F)cc2)cc1	?	?	/	15µM*	3.5µM*	?
O=C(COc1ccc(Cl)cc1Cl)Nc1ccc(-c2ccc(N3CCOCC3)nn2)cc1	?	7%	/	2%	?	5%
N#C/C(=C/c1ccc(O)c([N+](=O)[O-])c1)C(=O)Nc1ccccc1	-31%	?	/	13µM*	-7%	-5%
SMILES	NPC1 promoter act	p53 reactivator	SMN2 splice enh	FLuc counter	Rab9 promoter act	ELG1 genotoxic
CCCCn1c(SCc2c(C)noc2C)nc2cc(S(N)(=O)=O)ccc21	-5%	-7%	?	3%	-6%	18µM*
COc1ccccc1NC(=O)CC1Sc2ccc(C(F)(F)F)cc2NC1=O (configuration not stated)	/	/	?	0%	/	/
CSc1nc2ccc3nc(NC(=O)c4ccc(C)cc4)sc3c2s1	3%	10%	-28%	-2%	-1%	-6%
COc1ccccc1CN(C)C(=O)c1ccc(COc2ccccc2)cc1	2%	2%	/	-1%	-1%	-8%
COc1ccccc1C(=O)Nc1ccc2c(c1)nc(CN1CCN(C(C)=O)CC1)n2C	-4%	-11%	-15%	-10%	-5%	5%
Cc1c(CCC(=O)O)c(=O)oc2cc3occ(-c4ccc(Cl)cc4)c3cc12	-4%	-6%	/	17µM*	-4%	3%
O=C1/C(=C\c2ccc(O)c(O)c2)C(c2ccccc2)=NN1c1ccccc1	-12%	1%	-2%	19µM*	-13%	8%
O=C(c1cc(-c2cccc(Cl)c2)on1)N1CCCC1	4µM*	?	/	13µM*	2.8µM*	18µM*
O=C(NCc1ccccc1)c1csc2c1CCCCC2	0%	-1%	-15%	-5%	8%	11%
COc1ccc(Cc2nc(-c3cccs3)no2)cc1	?	-8%	?	15µM*	?	?
CCCCN(Cc1ccccc1)C(=O)C1CCN(S(=O)(=O)c2c(C)noc2C)CC1	0%	-2%	-11%	0%	-1%	0%
Cc1ccc(C(=O)Nc2cc3c(cc2Cl)OCCCO3)cc1	1.8µM*	21%	11µM*	7.6µM*	2µM*	?
O=C(c1cc2c(s1)-c1ccccc1OC2)N1CCCC1	?	?	-22%	12µM*	2.8µM*	?
CCC(C)NC(=O)c1ccc2c(SCC(=O)O)c3c(nc2c1)CCCC3 (configuration not stated)	-1%	-10%	-10%	?	1%	1%
CC(=O)c1cccc(NC(=O)COC(=O)c2ccccn2)c1	1%	0%	/	?	-5%	1%
COc1ccc(OC)c(NC(=O)COCc2cc(-c3ccco3)on2)c1	/	/	/	-7%	/	/
COc1ccc(-c2cc(C(=O)N3CCN(c4ccccn4)CC3)c3ccccc3n2)cc1	?	?	/	0.67µM*	2.8µM*	-1%
CCOC(=O)c1ccc(NS(=O)(=O)c2cn(C)c(C)n2)cc1	/	/	/	0%	/	/
COc1cccc(OCCCOc2ccc([N+](=O)[O-])cc2Cl)c1	-2%	26%	-19%	?	-1%	-2%
Cc1cc(C)n2nc(N)c(N=Nc3ccccc3)c2n1	6%	11%	/	15µM*	25%	6%
COc1ccccc1/C=C/C(=O)Nc1nc(N)n(-c2ccccc2)n1	-2%	2%	/	19µM*	0%	-1%
CCC(C)n1ncn(-c2ccc(N3CCN(c4ccc(OC)cc4)CC3)cc2)c1=O (configuration not stated)	0%	-11%	-26%	1%	0%	1%
Brc1ccc(-c2ccc(CNCc3ccccn3)o2)cc1	24%	4%	/	15µM*	3%	3%

Bioassay records from PubChem BioAssay.
